ALOX12 inh: Primary qHTS assay for inhibitors of human arachidonate 12S-lipoxygenase (ALOX12): Round 2 | 580,000 compounds, 1.1% hits | AID 1671190, 2021 | Polyunsaturated fatty acid lipoxygenase ALOX12 (Homo sapiens), P18054 | Potency, µM (titrated, usually from 108 µM), for inactives: at the top dose activity change, negative = inhibition, actives largely listed as inhibitors | purified 12hLO, xylenol orange hydroperoxide absorbance
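Hydroperoxide product was detected by ferrous iron/xylenol orange as the 573 to 405 nm absorbance ratio. Arachidonic acid at 40 uM (final) was turned over for 30 min at room temperature by 150 nM human 12hLO, pH 7.0 Hepes buffer, after 15 min compound preincubation.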
VDR inhibitor: Inhibitors of the vitamin D receptor (VDR): qHTS | Potency, µM, for the others: max response, negative = inhibition, hits mostly inhibitors | VDR-SRC2-3 peptide fluorescence polarization, 2 h | 400,000 compounds, 0.93% hits
Target sequence (P11473 whole entry, looked up): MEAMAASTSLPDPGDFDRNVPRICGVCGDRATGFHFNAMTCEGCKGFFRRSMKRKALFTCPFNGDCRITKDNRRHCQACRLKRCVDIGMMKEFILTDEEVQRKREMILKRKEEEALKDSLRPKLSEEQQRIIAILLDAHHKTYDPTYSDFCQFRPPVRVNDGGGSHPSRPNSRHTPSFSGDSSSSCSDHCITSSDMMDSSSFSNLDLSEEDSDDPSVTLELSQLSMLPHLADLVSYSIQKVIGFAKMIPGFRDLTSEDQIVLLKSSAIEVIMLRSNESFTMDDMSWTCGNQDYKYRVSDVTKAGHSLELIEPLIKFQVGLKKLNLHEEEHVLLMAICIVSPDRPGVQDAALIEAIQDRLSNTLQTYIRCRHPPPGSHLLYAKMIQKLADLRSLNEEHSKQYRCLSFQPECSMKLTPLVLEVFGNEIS
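Two reagent solutions held at 4 deg C in the dark were dispensed, compounds pinned at 23 nl, and the mixture incubated 2 h at room temperature. Read-out: fluorescence polarization of VDR–SRC2-3 peptide binding.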
Sfp inh: qHTS Assay for Inhibitors of Bacillus subtilis Sfp phosphopantetheinyl transferase (PPTase) | 310,000 compounds, 3.5% hits | AID 1490, 2009 | Biochemical Sfp PPTase activity, qHTS | Potency, µM, for inactives: largest response in the series, negative = inhibition, actives largely listed as inhibitors;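 further: the enzyme is Sfp with the accession as filed and its product quenches rhodamine fluorescence; 0% = enzyme reaction without inhibitor and -100% = no enzyme wells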
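With Hepes-Na pH 7.6 buffer containing 10 mM MgCl2, Sfp (15 nM) modified BHQ-2-YbbR (12.5 uM) using rhodamine-CoA (5 uM). Two reads 30 minutes apart at 525/598 nm yielded each well's rate.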
PLK1 PBD block: qHTS for Inhibitors of PLK1-PDB (polo-like kinase 1 - polo-box domain): Primary Screen | Serine/threonine-protein kinase PLK1 (Homo sapiens), P53350 | Plk1 PBD binding of FITC phosphopeptide, fluorescence polarization | Potency, µM, for inactives: max response, negative = inhibition, hits mostly inhibitors | 360,000 compounds, 2.8% hits; further: series mostly up to about 57 µM; nearly all actives have a fitted effect of over 65% in size
The depositor's hits bear a star; [ ] = dose if it differs, or a comment. Compounds with a hit are over-represented: about 4.2% of the library has one in this group of screens. The call rests on the fitted dose curve; in most records, active means well fitted curve in the direction sought with a large enough effect; inconclusive means small, poorly fitted or top-dose-only effect, or another doubt; inactive means no such curve, though single readings can be large; an effect the other way counts as inactive or inconclusive. Unless noted, on the % scale 0 is the no-effect control and ±100 the full control effect; potency means the concentration at half of the fitted maximal effect.

What do the screens show for `COc1cccc(-n2c(C)c3c(OC)cccc(=O)c3c2C)c1`?
ALOX12 inh: inconclusive; VDR inhibitor: 6%; Sfp inh: 50µM*; PLK1 PBD block: -28%

What do the screens show for `COc1cc(-c2ccc(N=Nc3ccc4c(S(=O)(=O)O)cc(S(=O)(=O)O)c(N)c4c3O)c(OC)c2)ccc1N=Nc1ccc2c(S(=O)(=O)O)cc(S(=O)(=O)O)c(N)c2c1O`?
ALOX12 inh: inconclusive; VDR inhibitor: inconclusive; Sfp inh: 4µM*

How did O=C(/C=C/c1ccccc1)c1ccc2c(c1)OCO2 do in these assays?
ALOX12 inh: 140%; VDR inhibitor: inconclusive; Sfp inh: -6%; PLK1 PBD block: -8%

How did Cc1ccc([C@H]2C(C(=O)O)=CC[C@@H](c3cccc(Cl)c3)N2S(=O)(=O)c2ccc(C)cc2)cc1 do in these assays?
ALOX12 inh: inconclusive; VDR inhibitor: -16%; PLK1 PBD block: inconclusive

What do the screens show for `COc1ccc(C(=O)/C=C/c2cc(OC)c(O)c(OC)c2)c(F)c1`?
ALOX12 inh: 45µM*; VDR inhibitor: inconclusive; Sfp inh: 79µM*; PLK1 PBD block: 2%

Results for O=C1NC2(Cc3ccccc31)CN(C(=O)c1ccccn1)C2 ?
ALOX12 inh: -1%[12.5 µM]

What do the screens show for `O=C(CCSc1nnc2ccc3ccccc3n12)Nc1ccc(F)cc1`?
ALOX12 inh: 3%; VDR inhibitor: 0%; Sfp inh: -2%; PLK1 PBD block: 30µM*

How did Cc1nc2ccccc2n1Cc1ccccc1 do in these assays?
ALOX12 inh: 19%; VDR inhibitor: 15%; Sfp inh: -1%; PLK1 PBD block: -5%

What do the screens show for `Cc1cc(=O)nc2c3ccccc3n(CC(=O)NCCCN3CCOCC3)n12`?
VDR inhibitor: inconclusive; Sfp inh: 15%; PLK1 PBD block: 19µM*

What do the screens show for `Cn1c2ccc(F)cc2c2ncn(Cc3ccco3)c(=O)c21`?
ALOX12 inh: inconclusive; VDR inhibitor: 1%; Sfp inh: 50µM*; PLK1 PBD block: -3%

Results for O=C(N/N=C/c1ccc(N2CCOCC2)cc1)c1ccccc1OCCOc1ccccc1 ?
ALOX12 inh: -4%; VDR inhibitor: inconclusive; Sfp inh: -3%; PLK1 PBD block: 3µM*

What do the screens show for `Clc1nc(Cl)nc(-c2cn(-c3ccccc3)c3ccccc23)n1`?
VDR inhibitor: -27%; Sfp inh: 56µM*; PLK1 PBD block: -11%

Results for O=C(CSc1ccccc1F)NCCCN1CCCC1=O ?
ALOX12 inh: -8%; VDR inhibitor: -12%; PLK1 PBD block: -11%

What do the screens show for `O=C(O)c1cc(-c2cccs2)nn1-c1cccc(Cl)c1`?
ALOX12 inh: -24%; VDR inhibitor: -27%; Sfp inh: 89µM*; PLK1 PBD block: -18%

What do the screens show for `CCN=c1scc(-c2ccco2)n1/N=C/c1ccc(OC)c(O)c1`?
ALOX12 inh: -28%; VDR inhibitor: -20%; Sfp inh: 50µM*; PLK1 PBD block: -21%

Results for O=c1c2ccccc2oc2c1ccc1ccccc12 ?
VDR inhibitor: -10%; PLK1 PBD block: -18%

Results for COc1cc(-c2cc(C(=O)Nc3ccc(S(=O)(=O)Nc4ncccn4)cc3)c3ccccc3n2)cc(OC)c1OC ?
ALOX12 inh: -17%; VDR inhibitor: inconclusive; Sfp inh: 11%; PLK1 PBD block: 27µM*

Results for CC(C)C(=O)N=C1NC(=O)CS1 ?
ALOX12 inh: 1%; VDR inhibitor: -3%; Sfp inh: 9%; PLK1 PBD block: -14%

How did Oc1ccc(N2CCN(Cc3cc4c(cc3Br)OCCO4)CC2)cc1 do in these assays?
ALOX12 inh: inconclusive; VDR inhibitor: -16%; Sfp inh: 50µM*; PLK1 PBD block: -15%

Results for CCOc1ccc(-n2c(=O)c3c(C)c(C(=O)N(C)C)sc3n(CC(=O)Nc3ccccc3F)c2=O)cc1 ?
ALOX12 inh: 1%; VDR inhibitor: -9%; Sfp inh: 0%; PLK1 PBD block: 6%

How did COC(=O)n1c(=O)oc2ccccc21 do in these assays?
ALOX12 inh: 0%; VDR inhibitor: 0%; Sfp inh: 10%; PLK1 PBD block: -9%

How did CCOc1cc(/C=C2\N=C(SCC)SC2=O)cc([N+](=O)[O-])c1OC(C)=O do in these assays?
ALOX12 inh: inconclusive; VDR inhibitor: -1%; Sfp inh: inconclusive; PLK1 PBD block: 27µM*

Results for Cc1ccc(C(=O)NC(=S)Nc2cccc3c(C)cc(C)nc23)cc1 ?
ALOX12 inh: -15%; VDR inhibitor: -9%; Sfp inh: -6%; PLK1 PBD block: -3%

Results for Oc1c(N=NC(=S)Nc2ccccc2F)c2ccccc2n1Cc1ccc(F)cc1 ?
ALOX12 inh: -18%; VDR inhibitor: -3%; Sfp inh: inconclusive; PLK1 PBD block: inconclusive

Results for O=C(O)C1C2C=CC3(CN(C4CCCC4)C(=O)C13)O2 (configuration not stated) ?
ALOX12 inh: 295%; VDR inhibitor: -11%; Sfp inh: 5%; PLK1 PBD block: -17%

What do the screens show for `CN1/C(=C\C(=O)c2cccnc2)C(C)(C)c2ccccc21`?
ALOX12 inh: -30%; VDR inhibitor: -16%; Sfp inh: 1%; PLK1 PBD block: 3%

What do the screens show for `CCCN(CC(=O)Nc1ccccc1C)C(=O)Cc1coc2cc(C)ccc12`?
ALOX12 inh: inconclusive; VDR inhibitor: 3%; Sfp inh: -2%; PLK1 PBD block: -5%

Results for CCC(=O)Nc1nc(C)c(-c2csc(Nc3ccc(C(=O)O)cc3)n2)s1 ?
ALOX12 inh: -16%; VDR inhibitor: -15%; Sfp inh: inconclusive; PLK1 PBD block: inconclusive

How did O=C1C=C(C2OC(CO)C(O)C2O)C(=O)N1 (configuration not stated) do in these assays?
ALOX12 inh: 4%; VDR inhibitor: 40µM*; PLK1 PBD block: inconclusive

What do the screens show for `O=C(CS(=O)(=O)Cc1ccccc1)Nc1ncccn1`?
ALOX12 inh: 4%; VDR inhibitor: -15%; Sfp inh: 13%; PLK1 PBD block: 4%

Results for CCCCCC(O)(CCN1CCCCC1)c1ccc(OCC)cc1 (configuration not stated) ?
ALOX12 inh: inconclusive; VDR inhibitor: inconclusive; Sfp inh: -13%; PLK1 PBD block: 17µM*

What do the screens show for `O=C(NCCCc1ccccc1)c1cc(COc2ccc(F)cc2Cl)on1`?
ALOX12 inh: 0%; VDR inhibitor: inconclusive; Sfp inh: 12%; PLK1 PBD block: 30µM*

How did C(=N\Nc1nc(-c2ccccc2)cs1)/c1ccncc1 do in these assays?
ALOX12 inh: -15%; VDR inhibitor: 10%; Sfp inh: inconclusive; PLK1 PBD block: -20%

What do the screens show for `CCc1ccc2c(c1)C(C)=CC(C)(C)N2`?
ALOX12 inh: inconclusive; VDR inhibitor: 9%; Sfp inh: -12%; PLK1 PBD block: 2%

What do the screens show for `COc1ccc(C2C=C(c3ccccc3)Nc3nc(CCCO)nn32)cc1` (configuration not stated)?
ALOX12 inh: -2%; VDR inhibitor: -2%; Sfp inh: 5%; PLK1 PBD block: -14%

How did Cc1cc(/C=C(/C#N)c2ccccn2)c(C)n1C1CC1 do in these assays?
ALOX12 inh: 11µM*
